Only some compounds are listed: those with a hit (about 19% of all), similar ones and a draw of the others.
TDP1 cell noCPT = qHTS for Inhibitors of human tyrosyl-DNA phosphodiesterase 1 (TDP1): qHTS in cells in absence of CPT; AID 686978, 2013; hit rate 15% among 420,000; DT40 Tdp1-/- hTDP1 cells, no CPT, ATP luminescence, 48 h; Potency, µM (doses to about 46.2 µM), inactives show top-dose activity change, negative = growth inhibition, actives largely listed as inhibitors; also: potency is read from the fitted curve at half-maximal effect; nearly all actives have a fitted effect of over 55% in size
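A cellular qHTS used chicken DT40 cells lacking endogenous Tdp1 but carrying stably transfected human TDP1. Compounds were applied without camptothecin, and cell growth kinetics were judged by ATP-dependent luminescence after ≥48 hr.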
HT1080-NT tox = kills 2HG-producing HT-1080-NT fibrosarcoma cells; HT-1080-NT fibrosarcoma viability, CellTiter-Glo ATP luminescence, 48 h; Potency, µM (highest dose often 46.1 µM), for the others: at the top dose activity, negative = less viability, most hits filed as cytotoxic; hit rate 1.6% among 360,000; AID 686970;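 also: NT is the 2HG producing partner of a matched IDH1 knockdown line; potency is read from the fitted curve at half-maximal effect; 0% = DMSO-treated cells and -100% = media-only wells without cells; nearly all actives have a fitted effect of over 55% in size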
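Luminescent CellTiter-Glo readout after 48 hours of compound exposure at 37 degrees C defined viability of HT-1080-NT cells. Activity was normalized to DMSO wells and cell-free media wells; concentration-response curves were fitted and assigned curve classes.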
HT1080 IDH1KD tx = kills HT-1080 cells with IDH1 knockdown | HT-1080 IDH1 knockdown viability, ATP luminescence, 48 h | Potency, µM (titrated, usually from 46.1 µM), for inactives: top-dose activity, negative = toxicity, actives largely listed as cytotoxic | hit rate 2% among 360,000;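 also: potency is read from the fitted curve at half-maximal effect; 0% = DMSO wells and -100% = cell-free medium wells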
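Cytotoxicity counter-line: IDH1KD HT-1080, 48 h, CellTiter-Glo. Curves classed by r2, magnitude and activity.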
DT40 TDP1 CPT = DT40-hTDP1 cell growth loss with CPT; chicken DT40 Tdp1-/-;hTDP1 cells + 20 nM CPT, ATP luminescence, 48 h; Potency, µM (highest dose often 46.2 µM), inactives show at the top dose activity change, negative = growth inhibition, usual class: inhibitors; hit rate 12% among 420,000; AID 686979; also: potency is read from the fitted curve at half-maximal effect; nearly all actives have a fitted effect of over 55% in size
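Cell growth measured by CellTiter-Glo luminescence after a minimum 48 h, 37 C compound exposure with 20 nM CPT in Tdp1-knockout DT40 cells stably expressing hTDP1, seeded 400/well; qHTS titration format.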
IL-1B inflam inh = inflammasome signaling inhibition, IL-1 beta readout; THP-1 LPS/ATP IL-1B secretion, AlphaLISA, 16 h; active compounds read low; activity change, % at 57.5 µM; hit rate 4.7% among 360,000; AID 743279; in the data active = activity change below about -50%; inconclusive = mostly about -30% to -49%
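THP-1 cells pretreated 1 hr with compounds (up to 57.5 uM final), then stimulated with LPS (250 ng/mL final) plus ATP (1.25 mM final); secreted IL-1B measured by AlphaLISA after 16 hr, decreased signal indicating inhibition.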
* hit, by the source's call; ? = inconclusive; . = not tested or not shown. Unless noted, calls follow the shape of the dose curve; as a rule, active = well fitted curve in the direction sought with a large enough effect; inconclusive = small, poorly fitted or top-dose-only effect, or another doubt; inactive = no such curve, though single readings can be large; an effect the other way counts as inactive or inconclusive. Unless noted, % is scaled to controls: 0 for no effect and ±100 for the full control effect.

SMILES | TDP1 cell noCPT | HT1080-NT tox | HT1080 IDH1KD tx | DT40 TDP1 CPT | IL-1B inflam inh
Cc1ccc(S(=O)(=O)N2CCCC2)cc1C(=O)Nc1ccc(-n2cnnn2)cc1 | -29% | -1% | -1% | ? | 21
CN1CCN(C(c2ccc(F)cc2)c2ccc3cccnc3c2O)CC1 (centres undefined) | -6% | 2% | 0% | 4% | -8
CC(=O)Nc1cccn(Cc2c(Cl)cccc2Cl)c1=O | -4% | 1% | 30% | 8% | 55
CCOCCc1nn2c(=O)cc(COC(=O)c3ccc(NC(=O)C(C)(C)C)cc3)nc2s1 | 13µM* | . | . | 16µM* | .
O=C1OC(C(=O)O)Cc2ccccc21 (centres undefined) | 4% | 5% | ? | -19% | 5
O=C(CS(=O)(=O)Cc1ccccc1)c1ccccc1 | -21% | 5% | 4% | -28% | 5
CC(C)c1cnc2c(c1SCC(=O)NC(C)(C)C)c(=O)n(C)c(=O)n2C | -18% | . | . | 4% | .
Cn1nc2c3ccccc3n(Cc3ccccc3)c2nc1=S | ? | -2% | -2% | -18% | 7
Cc1scc(C(=O)N/N=C/c2ccc(OC(C)C)cc2)c1C | ? | -9% | -29% | ? | -70*
O=[N+]([O-])c1ccc(Cl)c(/C=N/n2c(COc3ccccc3)n[nH]c2=S)c1 | 21µM* | ? | -11% | 18µM* | -8
COC(=O)C1=C(C)N(Cc2ccco2)C(=O)/C1=C\c1ccc([N+](=O)[O-])cc1 | ? | ? | ? | 16µM* | -102*
CN(C)c1ccc(N=Nc2ccccc2C(=O)OCC(=O)NC2CCCC2)cc1 | ? | -15% | -6% | 26µM* | ?
Fc1ccccc1COc1ccc(Br)cc1CNCC1CCCO1 (centres undefined) | 15µM* | -8% | -3% | ? | ?
CCC(C)Sc1ccc(-c2nc3ccc(C)cn3c2NC2CCCCC2)cc1 (centres undefined) | 8.2µM* | . | . | 7.3µM* | 21
COc1ccc(-c2nc(CC(=O)O)cs2)cc1 | -25% | 26% | ? | 2% | 0
O=c1[nH][nH]c(=O)c2cc([N+](=O)[O-])ccc12 | ? | 18% | 5% | -13% | -21
O=C(NC1CCCC1)c1ccc2c(c1)N(Cc1ccc(F)cc1)CCS2 | ? | -19% | 0% | ? | -14
COc1ccc(N2CCN(C(=O)CCc3ccc(S(=O)(=O)NCC(C)C)cc3)CC2)cc1 | ? | -2% | -12% | ? | -1
COc1cccc(/C=C2\NC(=O)NC2=O)c1O | 16% | 10% | 7% | -8% | -50*
Cc1ccccc1CSCC(Nc1ccc(C(=O)O)cc1[N+](=O)[O-])C(=O)O (centres undefined) | 1% | 6% | 11% | -18% | -14
CCC(CC)C(=O)Nc1cc(-c2cccc(C)c2)nn1-c1ccccc1 | 16µM* | . | . | 23µM* | .
Cc1ccc(S(=O)(=O)Nc2ccccc2F)cc1C(=O)NCc1ccco1 | -5% | -1% | -3% | -9% | -2
CC(C)=CCC[C@H](C)C[C@@H]1CC2=C(C(=O)OC(C)(C)O2)[C@@H](c2ccc(F)cc2)O1 | 16µM* | 13% | 3% | ? | 0
C[C@@H]1CN([C@@H](C)CO)C(=O)CCCn2nncc2CO[C@H]1CN(C)S(=O)(=O)c1cccs1 | 0% | 6% | 1% | -4% | 22
Cc1ccc(-n2ncc(C(=O)NCc3ccccn3)c2C2CCN(C(=O)OC(C)(C)C)CC2)cc1C | 18µM* | . | . | ? | .
SMILES | TDP1 cell noCPT | HT1080-NT tox | HT1080 IDH1KD tx | DT40 TDP1 CPT | IL-1B inflam inh
Cc1ccc(SCc2nc(-c3ccc(C(=O)NCc4ccc(Cl)cc4)cc3)oc2C)cc1 | 9.2µM* | . | . | 15µM* | .
CC(=O)c1c(C)cc(C)c(CSc2nnc(-c3ccco3)o2)c1C | 22µM* | -14% | -27% | 13µM* | 0
COc1cc(/C=N/Nc2ccc(Cl)c(C(=O)O)c2)ccc1OC(=O)c1ccco1 | 0% | 2% | 5% | -2% | -5
Cc1occc1-c1nnc(SCC(=O)c2c(N)n(Cc3ccccc3)c(=O)n(C)c2=O)n1C | 6% | 12% | 1% | -2% | 0
Cc1cccc(NC(=S)N/N=C/c2cccc(O)c2)c1C | 2.6µM* | ? | ? | 2.6µM* | 7
O=C(CCC(=O)N1CC2CCCN2c2ccccc21)NCc1ccccc1F (centres undefined) | 18µM* | . | . | 12µM* | .
CCNC(=S)N/N=C/c1cccc(/C=N/NC(=S)NCC)c1 | 6% | 2% | 7% | -2% | -6
CCOc1ccc(/C=C/c2nc(C#N)c(NC(C)c3ccccc3)o2)cc1 (centres undefined) | 12µM* | . | . | 13µM* | .
CC(=O)Nc1ccc(-c2ccnc3c2CC(C(=O)NCCC(F)(F)F)O3)cc1 (centres undefined) | 15µM* | -37% | ? | 13µM* | 0
O=C(NCCN1CCOCC1)c1cnn(-c2nccc(-c3cc4ccccc4o3)n2)c1C1CC1 | ? | . | . | 18µM* | .
CCCCCn1c(SCCN2CCOCC2)nc2c1c(=O)[nH]c(=O)n2C | ? | -6% | -4% | -3% | 14
CC(=O)Nc1ccc(Nc2ncnc3c2c(-c2ccccc2)cn3-c2ccccc2)cc1 | 18µM* | . | . | 16µM* | .
COc1ccc(Cl)cc1C(=O)NCC(c1ccc(N(C)C)cc1)N1CCOCC1 (centres undefined) | 16µM* | . | . | ? | .
Cc1ccnn1CC(=O)N/N=C/c1ccc([N+](=O)[O-])s1 | 23µM* | ? | -21% | 26µM* | 30
COc1ccc(-c2cnc3c(NC(C)=O)cc(-c4ccccc4CN(C)C)cn23)cc1OC | ? | ? | ? | ? | -22
CC(C)(C)c1ccc(S(=O)(=O)n2c(CN3CCOCC3)nc3ccccc32)cc1 | ? | -16% | -10% | 21µM* | 101
CC(=O)Nc1ccc(Nc2ncnc3c2cnn3C)cc1 | ? | . | . | 16µM* | .
C=CCn1c(SC2CCOC2=O)nc2scc(C3CC3)c2c1=O (centres undefined) | -6% | -5% | -2% | -16% | 33
COc1ccc(NC(=O)Cc2ccc(Cl)c(Cl)c2)cn1 | -16% | -4% | -2% | -3% | 0
CCn1c2ccccc2c2cc(CN3CCN(S(C)(=O)=O)CC3)ccc21 | 16µM* | -5% | -21% | 15µM* | -9
Cc1ccc(C)c(NC(=O)CN(C)C(=O)c2nn(C)c(=O)c3ccccc23)c1 | ? | -6% | 3% | -14% | 0
